Screens as filed in PubChem.
SKN-1 inh = suppressors of acrylamide-induced Pgst-4::GFP reporter in worms, primary screen, SKN-1 inhibitor project, whole organism, uHTS, GFP/RFP fluorescence ratio, strain VP596; C. elegans VP596 Pgst-4::GFP/RFP ratio, 24 h; inhibition, % at 21.8 µM; hit rate 0.49% among 360,000;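 active = interference check ratio from 0.5 to 1.5 plus GFP to RFP signal ratio inhibition reaching or exceeding a fixed threshold, cut at about 30% in these data, passing the limit was not always enough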
M1 PAM = human M1 muscarinic receptor positive allosteric modulators, primary screen, CHO-K1 cells, Fluo-8 calcium fluorescence, 1536-well; Muscarinic acetylcholine receptor M1 (Homo sapiens), P11229; CHO-K1 hM1, ACh EC20; 0% = ACh EC20, 100% = maximal ACh; hit rate 0.088% among 360,000; activation, % at 3 µM; in the data active = activation above about 19%, passing the limit was not always enough
Myeloid diff 2 = induction of myeloid progenitor differentiation, primary screen, cell-based, flow cytometry, MLPCN library | calls only at 10 µM | hit rate 1% among 360,000 | ER-HoxA9 myeloid progenitors, lysozyme-GFP differentiation;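 active = normalized GFP-positive differentiation at or above the plate's own cutoff, the solvent-only control mean plus 3 SD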;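 note: cells exposed to compound for four days before flow analysis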
CHRM1 agonist = human M1 muscarinic receptor agonists, primary screen, Fluo-8 calcium fluorescence, CHO-K1 cells, HTS. hit rate 0.33% among 360,000. AID 588814, 2011. Muscarinic acetylcholine receptor M1 (Homo sapiens), P11229. activation, % at 3 µM. CHO-K1 hM1, agonist mode; 0% DMSO, 100% acetylcholine EC100;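 active = activation above the run's mean compound activation plus 3 SD, cut at about 16% in these data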;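 note: peak over basal fluorescence ratio within a 140 s kinetic read after compound addition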
CHRM1 antagonist = human M1 muscarinic receptor antagonists, primary screen, CHO-K1 cells, Fluo-8 calcium fluorescence, 1536-well; Muscarinic acetylcholine receptor M1 (Homo sapiens), P11229; CHO-K1 hM1, ACh EC80 antagonist; inhibition, % at 3 µM; hit rate 1.3% among 360,000;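 active = percent inhibition above its own plate's cutoff, namely the mean of that plate's compound wells plus 3 SD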;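 note: peak over basal fluorescence ratio during 140 s after agonist addition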
ATG4B inh = ATG4B protease inhibitors, primary screen, biochemical, fluorescence, uHTS; Cysteine protease ATG4B (Homo sapiens), Q9Y4P1; ATG4B cleavage of LC3-PLA2, NBD-HPC fluorescence, 1 h; inhibition, % at 8.33 µM; hit rate 0.51% among 340,000; in the data active = inhibition above about 40%
Target sequence (Q9Y4P1 whole entry, looked up): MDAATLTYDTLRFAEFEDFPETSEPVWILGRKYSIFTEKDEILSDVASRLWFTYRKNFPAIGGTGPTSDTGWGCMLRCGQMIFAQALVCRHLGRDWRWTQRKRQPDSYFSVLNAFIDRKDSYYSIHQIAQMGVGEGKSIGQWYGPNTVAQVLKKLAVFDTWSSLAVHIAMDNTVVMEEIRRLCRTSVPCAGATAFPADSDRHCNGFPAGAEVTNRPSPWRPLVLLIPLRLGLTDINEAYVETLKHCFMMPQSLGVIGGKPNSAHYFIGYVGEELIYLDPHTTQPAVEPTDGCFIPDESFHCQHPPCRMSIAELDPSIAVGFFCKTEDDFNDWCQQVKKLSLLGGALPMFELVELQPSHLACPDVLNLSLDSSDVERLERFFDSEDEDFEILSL
Myeloid diff = inducers of myeloid progenitor differentiation, confirmation, cell-based, GFP/Mac1 flow cytometry, cherry pick 01. calls only. ER-HoxA9 myeloid progenitors, GFP/Mac1 double-positive flow. shares compounds with Myeloid diff 2. hit rate 2% among 2,300;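 active = share of green or green-and-red cells above 9 and 9% in run 1 or 4 and 3% in run 2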
GFP autofluor = compound fluorescence in myeloid differentiation counter-screen | shares compounds with Myeloid diff 2 | ER-HoxA9 myeloid progenitors, no estrogen, GFP autofluorescence flow cytometry; vehicle wells 0%, positive control 100% | fluorescence response, % (no concentration beside the values) | hit rate 7.4% among 2,300;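 active = over 5% cells positive for green fluorescent reporter, or over 2% positive for both it and APC stain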
Large screens that a line does not name were inactive (follow-up assays come after a bar, where shown). Sampled rows, rich in hits. Any-hit rate of the full collection: about 3.5%.

S=C(NNc1ccc2ccccc2c1)NC1CCCCC1	none | Myeloid diff inactive | GFP autofluor inactive
O=C(N/N=C/c1cccnc1)c1cccc(NC(=O)c2ccccc2Cl)c1	Myeloid diff 2 active | Myeloid diff inactive | GFP autofluor inactive
Cc1ccc(NC(=O)c2ccc(=O)[nH]c2)cc1S(=O)(=O)N1CCCCC1	none | Myeloid diff inactive | GFP autofluor inactive
Cn1ncc(Br)c1C(=O)NC1CCCCCC1	none
CCCCn1c(-c2ccc(C(C)(C)C)cc2)nc2cc3[nH]c(=O)c(C(C)C)nc3cc21	Myeloid diff 2 active | Myeloid diff inactive | GFP autofluor inactive
CC(C)(C(=O)Nc1nccs1)c1ccccc1	none
CCc1c(C)nc2ncnn2c1NC1CCCc2ccccc21 (centres undefined)	none | Myeloid diff inactive | GFP autofluor inactive
Cc1nc(SCC(=O)NCc2ccco2)c2c(C)c(C)sc2n1	none
CCN1CCN(c2ccc(S(=O)(=O)N3CCCCC3)cc2NC(=O)c2ccc([N+](=O)[O-])s2)CC1	Myeloid diff 2 active | Myeloid diff inactive | GFP autofluor inactive
O=C(Cc1cccc(NC(=O)C2CCCN(C(=O)C3CCC3)C2)c1)Nc1ccc(C(=O)N2CCCCC2)cc1 (centres undefined)	none
COc1ccc(OC)c(NC(=O)C(=O)NNC(=O)c2cccs2)c1	none
O=C(CC1SCCNC1=O)Nc1cccc(C(F)(F)F)c1 (centres undefined)	Myeloid diff 2 active | Myeloid diff inactive | GFP autofluor inactive
CC(C)CNC(=O)NC(=O)COc1ncnc2sccc12	Myeloid diff 2 active | Myeloid diff inactive | GFP autofluor inactive
COc1cc2nc(CN(C)Cc3nc4ccccc4c(=O)[nH]3)[nH]c(=O)c2cc1OC	none | Myeloid diff inactive | GFP autofluor inactive
O=C(COc1ccccc1Cl)NCCNC(=O)c1ccncc1	none | Myeloid diff inactive | GFP autofluor inactive
O=C(NCCO)/C(=C\c1ccc([N+](=O)[O-])o1)NC(=O)c1ccccc1	none | Myeloid diff inactive | GFP autofluor inactive
CCn1c(N2CCN(C(=S)NC)CC2)nc2ccccc21	none
Cc1ccc(C)c(NC(=O)CSc2nnc(-c3ccccc3C)o2)c1	none
C/C(=N\NC(=O)c1ccc2c(c1)OCO2)c1ccc(NC(=O)CCCC(=O)O)cc1	none | Myeloid diff inactive | GFP autofluor inactive
Cc1cc2cc(CN(CC3CCCO3)C(=S)Nc3ccccc3)c(=O)[nH]c2cc1C (centres undefined)	Myeloid diff 2 active | Myeloid diff inactive | GFP autofluor inactive
CCOc1ccc(C(=O)OCC(=O)NCC2CCCO2)cc1 (centres undefined)	none
O=C(/C=C\Nc1ccccn1)c1ccc(Cl)cc1	SKN-1 inh 41, Myeloid diff 2 active | Myeloid diff inactive | GFP autofluor inactive
Cc1ccc(NC(=O)Cn2nnc(C(=O)NCc3cccs3)c2N)cc1F	Myeloid diff 2 active | Myeloid diff inactive | GFP autofluor inactive
CC1=CC(C)(C)N(C(=O)CNC2CCCCC2)c2cc(C)ccc21	Myeloid diff 2 active, CHRM1 antagonist 99.5 | Myeloid diff inactive | GFP autofluor inactive
C=CCSc1nnc(-c2ccccc2NC(=O)CC)c(=O)[nH]1	none
CN1/C(=C/C=C/c2n(C)c3cc([N+](=O)[O-])c([N+](=O)[O-])cc3[n+]2C)C(C)(C)c2ccccc21	SKN-1 inh 57, Myeloid diff 2 active (no result: ATG4B inh) | Myeloid diff inactive | GFP autofluor 7.2
CCCC1NC(=O)c2cccnc2-n2c1nc1ccc(Cl)cc1c2=O (centres undefined)	none (no result: ATG4B inh)
COC(=O)c1cc(NC(=O)CN2CCc3cc4c(cc3C2)OCCCO4)cc(C(=O)OC)c1	none | Myeloid diff inactive | GFP autofluor inactive
CC1CC2(CCCCC2)Nc2c1ccc1ccccc21 (centres undefined)	Myeloid diff 2 active | Myeloid diff inactive | GFP autofluor 12
CCOc1ccc(CNCCN2CCCC2)cc1	none
C(=C\c1ccccc1)/CN1CCN(C(c2nnnn2-c2ccc3c(c2)OCCO3)C2CC2)CC1 (centres undefined)	none (no result: ATG4B inh)
O=C(NCc1ccco1)c1ccc2c(c1)N(Cc1ccccc1)CCS2	none | Myeloid diff inactive | GFP autofluor inactive
COC(=O)C1CCCN1C(=O)c1cccs1 (centres undefined)	Myeloid diff 2 active | Myeloid diff inactive | GFP autofluor inactive
COc1ccc(C[C@H]2c3cc(O)c(OC)cc3CC[N+]2(C)[O-])cc1O (some centres undefined)	none
O=C(COc1ccccc1)N1CCN(c2nnc(-c3ccccc3)c3ccccc23)CC1	none
Cc1ccc(S(=O)(=O)/N=C2/NC(=O)/C(=C/c3ccc(Br)o3)S2)cc1	none
CCCn1cc(S(=O)(=O)CC(=O)NC2CCCCC2)c2ccccc21	none (no result: Myeloid diff 2) | Myeloid diff inactive | GFP autofluor inactive
CC(=O)NN1C(=O)c2ccc3c4c(ccc(c24)C1=O)C(=O)N(NC(C)=O)C3=O	Myeloid diff 2 active | Myeloid diff inactive | GFP autofluor inactive
Cc1ccc(C(=O)OCC(=O)NCCc2ccc(F)cc2)cc1S(=O)(=O)N1CCOCC1	none
CCCC(=O)NC(=S)Nc1cc(-c2nc3ncccc3o2)ccc1C	none
CCOc1cc(C=C2C(=O)c3ccccc3C2=O)ccc1OCC(=O)Nc1ccc(C)cc1	Myeloid diff 2 active | Myeloid diff inactive | GFP autofluor inactive
CCC(C)/C=C/C1=CC2=C(Cl)C(=O)C3(C)OC(=O)C(C(=O)C(C)C(C)O)C3C2=CO1 (centres undefined)	none
O=C(CNC(=O)c1ccc(=O)[nH]c1)Nc1ccc(F)c(F)c1	Myeloid diff 2 active | Myeloid diff inactive | GFP autofluor inactive
